PubChem BioAssay AID1159580 (chemical genetic matrix, 2015)
“And” between values parts separate entries of the source, which are not always exact repeats. Identical values can stand only once. In all, about 5,500 compounds went through this assay and about 2,000 (36%) were called active. Not shown: some 18% with an inconclusive outcome. No stated cut-off is given here; in the data, active means normalized growth mostly below about 0.91 (no sharp cut-off); inconclusive means no clear call, values can overlap the other calls; inactive means mostly above about 0.92. Some of the results follow.

Test: chemical genetic growth profiling, strain panel (AID 1159580);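 further: tested at 20 µM; growth read once vehicle control cultures reached saturation at 30 °C; 1 = growth at the plate median or of vehicle wells; lower values mean less growth of the strain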
Conditions: S. cerevisiae deletion strains, growth OD

Measured: normalized growth

O=C(CCc1ccc(O)cc1)c1c(O)cc(O)cc1O
inactive: locus YAL013W, strain DEP1, active compounds read low 1.01 | locus YAL021C, strain ccr4, active compounds read low 0.998 | locus YAL026C, strain drs2, active compounds read low 1 | locus YAL030W, strain snc1, active compounds read low 1.01 | locus YAL040C, strain CLN3, active compounds read low 1.05 | locus YBL061C, strain skt5, active compounds read low 1.02 | locus YBR009C, strain hhf1, active compounds read low 0.992 | locus YBR021W, strain FUR4, active compounds read low 1.03 | locus YBR023C, strain chs3, active compounds read low 0.999 | locus YBR171W, strain sec66, active compounds read low 1.02 | locus YBR229C, strain ROT2, active compounds read low 0.991 | locus YBR231C, strain swc5, active compounds read low 1.01 | locus YBR279W, strain paf1, active compounds read low 1.01 | locus YCL011C, strain gbp2, active compounds read low 1.02 | locus YCL016C, strain dcc1, active compounds read low 1.01 | locus YCL029C, strain bik1, active compounds read low 1 | locus YCL061C, strain MRC1 (second series), active compounds read low 1.01 | locus YCL061C, strain MRC1, active compounds read low 0.99 | locus YCL069W, strain vba3, active compounds read low 1.02 | locus YCR088W, strain abp1, active compounds read low 1.02 | locus YDL005C, strain med2, active compounds read low 1.02 | locus YDL035C, strain GPR1, active compounds read low 1.01 | locus YDL040C, strain nat1, active compounds read low 0.997 | locus YDL074C, strain BRE1, active compounds read low 0.987 | locus YDL101C, strain DUN1, active compounds read low 1.01 | locus YDL134C, strain PPH21, active compounds read low 1.01 | locus YDL185W, strain tfp1, active compounds read low 1.01 | locus YDL192W, strain arf1, active compounds read low 1.01 | locus YDR001C, strain nth1, active compounds read low 1.02 | locus YDR069C, strain doa4, active compounds read low 0.978 | locus YDR101C, strain arx1, active compounds read low 1.02 | locus YDR137W, strain rgp1, active compounds read low 1.11 | locus YDR150W, strain NUM1, active compounds read low 1 and 0.988 | locus YDR159W, strain sac3, active compounds read low 1.04 | locus YDR162C, strain NBP2, active compounds read low 0.989 | locus YDR195W, strain ref2 1 | locus YDR297W, strain sur2, active compounds read low 1 | locus YDR318W, strain mcm21, active compounds read low 1.04 | locus YDR334W, strain swr1, active compounds read low 1 | locus YDR335W, strain msn5, active compounds read low 1.01 | locus YDR363W, strain ESC2, active compounds read low 0.977 | locus YDR388W, active compounds read low 1.01 | locus YDR392W, strain spt3, active compounds read low 1 | locus YDR502C, strain sam2, active compounds read low 0.994 | locus YEL003W, strain gim4, active compounds read low 1.01 | locus YEL037C, strain rad23, active compounds read low 1 | locus YEL061C, strain CIN8 (second series), active compounds read low 1.02 | locus YEL061C, strain CIN8, active compounds read low 0.997 | locus YER002W, strain NOP16, active compounds read low 1.02 | locus YER015W, strain faa2, active compounds read low 1 | locus YER016W, strain bim1, active compounds read low 1.01 | locus YER110C, active compounds read low 1.01 | locus YER111C, strain swi4, active compounds read low 1.01 | locus YER155C, strain BEM2 (second series), active compounds read low 1 | locus YER155C, strain BEM2, active compounds read low 1.01 | locus YER167W, strain BCK2, active compounds read low 1.02 | locus YFR010W, strain ubp6, active compounds read low 0.992 | locus YGL078C, strain dbp3, active compounds read low 1.01 | locus YGL086W, strain mad1, active compounds read low 1.01 | locus YGL167C, strain pmr1, active compounds read low 1.01 | locus YGL173C, strain kem1, active compounds read low 1.02 | locus YGL227W, strain vid30, active compounds read low 1.02 | locus YGL240W, strain doc1, active compounds read low 1.01 | locus YGL248W, strain PDE1, active compounds read low 1 | locus YGL253W, strain hxk2, active compounds read low 1.02 | locus YGR078C, strain PAC10, active compounds read low 0.987 and 1.01 | locus YGR135W, strain pre9, active compounds read low 0.998 | locus YGR229C, strain SMI1, active compounds read low 0.979 | locus YHR013C, strain ard1, active compounds read low 0.99 | locus YHR027C, strain rpn1, active compounds read low 1.01 | locus YHR030C, strain SLT2, active compounds read low 1 and 0.997 | locus YHR079C, strain IRE1 (second series), active compounds read low 1 | locus YHR079C, strain IRE1, active compounds read low 0.983 | locus YHR094C, strain hxt1, active compounds read low 0.999 | locus YHR129C, strain ARP1, active compounds read low 0.998 | locus YHR142W, strain chs7, active compounds read low 1.01 | locus YHR200W, strain rpn10, active compounds read low 1.02 | locus YIL066C, strain RNR3, active compounds read low 1.01 | locus YIL073C, strain SPO22, active compounds read low 1.1 | locus YIL125W, strain kgd1, active compounds read low 1.03 | locus YIR030C, strain dcg1, active compounds read low 1.01 | locus YJL092W, strain hpr5, active compounds read low 1.01 | locus YJL095W, strain BCK1 (second series), active compounds read low 1.01 | locus YJL095W, strain BCK1, active compounds read low 0.994 and 0.99 | locus YJL115W, strain asf1, active compounds read low 1.02 | locus YJL129C, strain trk1, active compounds read low 1.05 | locus YJL134W, strain LCB3, active compounds read low 1.01 | locus YJL154C, strain vps35, active compounds read low 1.02 | locus YJL164C, strain tpk1, active compounds read low 0.984 | locus YJL166W, strain qcr8, active compounds read low 1.01 | locus YJL168C, strain set2, active compounds read low 0.995 | locus YJL187C, strain SWE1 (second series), active compounds read low 0.995 | locus YJL187C, strain SWE1, active compounds read low 1.02 | locus YJR043C, strain POL32, active compounds read low 0.997 | locus YJR066W, strain TOR1, active compounds read low 0.948
